Out of some 16,000 compounds screened, about 5,100 (32%) were called active. Another 25% or so got no clear call; they are omitted. Calls come from the whole dose curve; as a rule, active = well fitted curve in the direction sought with a large enough effect; inconclusive = small, poorly fitted or top-dose-only effect, or effect the other way; inactive = no such curve, though single readings can be large or run the other way. This is one part of the list.
Target: Cytochrome P450 3A4 (Homo sapiens) (UniProt P08684)
Sequence (P08684 whole entry, looked up): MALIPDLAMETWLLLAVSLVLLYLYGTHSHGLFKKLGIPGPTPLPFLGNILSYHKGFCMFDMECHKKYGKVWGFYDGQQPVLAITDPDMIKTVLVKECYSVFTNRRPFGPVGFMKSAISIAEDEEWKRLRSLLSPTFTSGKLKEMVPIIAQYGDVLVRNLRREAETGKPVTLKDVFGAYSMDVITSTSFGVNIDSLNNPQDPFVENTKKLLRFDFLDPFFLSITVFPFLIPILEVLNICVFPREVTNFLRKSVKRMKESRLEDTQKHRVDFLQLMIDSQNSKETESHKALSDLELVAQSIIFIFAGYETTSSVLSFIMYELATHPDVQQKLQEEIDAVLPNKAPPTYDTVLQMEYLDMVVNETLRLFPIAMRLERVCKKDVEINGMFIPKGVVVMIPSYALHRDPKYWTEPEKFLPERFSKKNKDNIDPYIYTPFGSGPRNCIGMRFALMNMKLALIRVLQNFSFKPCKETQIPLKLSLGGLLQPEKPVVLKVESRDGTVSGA
Assay: Cytochrome panel assay with activity outcomes
Settings: recombinant CYP, pro-luciferin dealkylation, luminescence, p450-cyp3a4; series mostly up to 57.1 µM; activity, negative = inhibition: at the top concentration
% is set by controls: 0 for no effect and ±100 for the full control effect.

SMILES	AC50	activity, negative = inhibition
Cn1cccc1C(=O)N1CCC2(CC1)CN(Cc1ccc(C#N)cc1)C2		16.5% (inactive)
Cc1ccc(N(CC(N)=O)C2SC(=O)N(Cc3cccc(C(=O)O)c3)C2=O)cc1 (stereo not given)		22.1% (inactive)
COc1ccccc1CN1CCC2(CC1)CCN(S(C)(=O)=O)CC2		-21.7% (inactive)
CCn1c(SCC(=O)N2CCOCC2)nc2oc3c(Cl)cc(Cl)cc3c(=O)c2c1=O	11.2 µM (active)	
CC(=O)OC[C@H]1O[C@@H](O/N=C(\C)CCC(=O)OC[C@@H]2O[C@H](C#Cc3ccccc3)C=C[C@@H]2Oc2ccc(C)cc2)[C@H](OC(C)=O)[C@@H](OC(C)=O)[C@H]1OC(C)=O	3.16 µM (active)	
O=C(O)CNc1ccc(C(=O)O)cc1		-7.89% [at 11.4 µM] (inactive)
C=CCNc1nc(Cl)nc(Nc2ccc(OC)cc2)n1	14.1 µM (active)	
COc1ccc2oc(-c3ccc(C)c(NC(=O)CSc4ccc(Cl)cc4)c3)nc2c1	11.2 µM (active)	
O=[N+]([O-])c1ccc(Cl)c(-c2ccc(/C=N/c3c(-c4ccco4)nc4ccccn34)o2)c1		-6.34% (inactive)
CCNC(=S)N1CC(C)OC(C)C1 (stereo not given)		1.05% (inactive)
Cc1cc(=O)[nH]c2ccccc12	inactive	
Cc1[nH]c(N)nc(=S)c1CCC(=O)O		-2.07% [at 11.4 µM] (inactive)
CCN1C(=O)C(CC(=O)Nc2ccc(OC)cc2)N(Cc2cccs2)C1=S (stereo not given)	3.98 µM (active)	
CCOC(=O)N1CCN(C(=O)c2cnc3n(c2=O)CCS3)CC1		-1.95% (inactive)
CCOc1ccc(/C=C2\C(=O)c3ccccc3OC2c2ccccc2)cc1 (stereo not given)		17.9% (inactive)
CCc1ccc(-c2ccc(C(=O)C(F)(F)F)[nH]2)cc1		13.7% (inactive)
Cc1cccc(OCC(=O)N/N=C\C=C\c2ccc3c(c2)OCO3)c1C	2.24 µM (active)	
Cc1ccc2c(c1)[C@@H]1CN(C)CC[C@@H]1N2S(=O)(=O)c1ccc(F)cc1	2 µM (active)	
CCN(CC)c1ccc2cc(C(C)=O)c(=O)oc2c1		-19.1% (inactive)
O=S(=O)(O)c1cc(O)c2c(N=Cc3ccccc3O)cc(S(=O)(=O)O)cc2c1		0.658% [at 11.4 µM] (inactive)
Cc1cc(C)cc(NC(=O)CCc2nc3ccccc3[nH]2)c1	2.82 µM (active)	
N#Cc1cccc(-c2nc(N3CCNCC3)c3ccccc3n2)c1	31.6 µM (active)	

SMILES	AC50	activity, negative = inhibition
CCCCOc1ccc(CNn2c(C)nc3ccccc3c2=O)cc1	1.58 µM (active)	
C=CCOc1cccc(/C=N/NC(=O)C(=O)NCc2ccco2)c1		-17.7% (inactive)
Cc1ccccc1CS(=O)(=O)CCC(=O)NCCCN1CCN(c2ccccc2F)CC1	11.2 µM (active)	
CC(C)NC(=O)c1ccc2c(=O)n(Cc3ccco3)c(=S)[nH]c2c1		-26% (inactive)
O=C(O)c1nn(-c2ccc(Cl)cc2)c2c1C(=O)c1ccccc1C2=O		-4.55% [at 11.4 µM] (inactive)
Cc1ccc(N2C(=O)c3n[nH]c(C)c3C2c2ccccn2)cc1 (stereo not given)	14.1 µM (active)	
Cc1ccc2nc(-c3ccc(NC(=O)c4ccc(N)cc4)c(S(=O)(=O)O)c3)sc2c1		-13.7% [at 11.4 µM] (inactive)
COc1ccc(/C(O)=C2/C(=O)C(=O)N(CCCC(=O)O)C2c2ccc(OC)cc2)cc1 (stereo not given)		3% (inactive)
CN(C)CCCN1c2ccc(O)cc2Sc2ccc(Cl)cc21		-18.1% [at 11.4 µM] (inactive)
O=C(c1cnccn1)N1CCC[C@@]2(CCN(c3ccncc3)C2)C1	3.16 µM (active)	
COC(=O)[C@@]1(Cc2ccc(F)cc2)[C@H]2c3cc(C(=O)N4CCCC4)n(Cc4ccccc4)c3C[C@H]2CN1C(=O)c1ccccc1	1 µM (active)	
CS(=O)(=O)N1CCC2(CCN(Cc3nccs3)CC2)CC1		-3.65% (inactive)
COCCNC(=O)C1CC(c2cccc(OC)c2)=NO1 (stereo not given)		-28.1% (inactive)
Cc1cc(OC(=O)c2ccc(Cl)cc2)cc(=O)n1C		-9.63% (inactive)
CCC(=O)NC(=S)Nc1ccc(S(=O)(=O)NC(C)=O)cc1		18.1% [at 2.29 µM] (inactive)
CC(=O)Nc1ccc(S(=O)(=O)N2CCC(N(C)CCC(C)C)CC2)cc1		-19.6% (inactive)
CC1(C)OC(=O)NC1=O		-5.49% [at 25.6 µM] (inactive)
CCN1C(=O)C(O)(C2COC(C)(C)CC2=O)c2ccccc21 (stereo not given)		-1.6% (inactive)
Cc1cc(C)n2nc(SCC(=O)N/N=C/c3ccccc3F)nc2n1		-29.4% (inactive)
O=C(CCC(=O)c1cccs1)OCC(=O)N1CCN(C(=O)c2ccco2)CC1		-6.6% [at 2.29 µM] (inactive)
O=C(Cn1cc(C(F)(F)F)ccc1=O)N1CCN(S(=O)(=O)c2ccccc2)CC1		-26.5% [at 11.4 µM] (inactive)
O=C1CSC(c2ccccn2)N1c1ccc(Cl)c(Cl)c1 (stereo not given)		11% (inactive)

SMILES	AC50	activity, negative = inhibition
O=C(O)C[C@@H](C(=O)O)C1c2ccccc2-c2ccccc21		-5.49% [at 11.4 µM] (inactive)
CS(=O)(=O)N1CCC2(CCN(c3cccc(-c4ccccc4)c3)CC2)CC1		-21.2% (inactive)
COC(=O)c1cc(C#N)c(NCc2ccc(Cl)cc2Cl)nc1C		-2.03% (inactive)
COC(=O)[C@@]1(Cc2ccccc2)[C@H]2c3cc(C(=O)N4CCCC4)n(CC4CC4)c3C[C@H]2CN1C(=O)c1ccccc1	3.16 µM (active)	
O=C(Cc1c[nH]c2ccccc12)OCC(=O)c1ccccc1	22.4 µM (active)	
CN1CCN(c2ncnc3ccc(-c4ccccc4C#N)cc23)CC1	15.8 µM (active)	
CC(C)(C)NC(=O)CN(Cc1cccs1)C(=O)CCC(=O)Nc1nccs1	4.47 µM (active)	
CCOCCn1c(CN(Cc2ccccc2)Cc2ccccc2)nc2c1c(=O)[nH]c(=O)n2C	15.8 µM (active)	
NC(N)=NC(=O)c1nc(Cl)c(N2CCCCCC2)nc1N		-23.3% (inactive)
COc1ccc(CC(=O)NCc2ccccn2)cc1OC		-4.2% [at 2.29 µM] (inactive)
COc1ccc(C(=O)N2CCC[C@@]3(CCN(Cc4ccccc4)C3)C2)cc1	10 µM (active)	
Nc1cc(-c2nn[nH]n2)ccc1F		-28.5% (inactive)
Cc1cccc(Sc2c([N+](=O)[O-])ncn2C)n1		-3.51% (inactive)
CCN(CC)C(=O)Cn1cc(/C=C(\C#N)C(=O)N2CCN(c3ccccc3)CC2)c2ccccc21	0.891 µM (active)	
CN1CCN(/C=N/C2=C(C#N)C(c3ccccc3)C3=C(CC(C)(C)CC3=O)O2)CC1 (stereo not given)		1.82% [at 2.29 µM] (inactive)
C=CCNc1cnn(-c2ccc(C)cc2)c(=O)c1Cl	4.47 µM (active)	
N#CC(=C1CCCC1)c1nc(-c2ccccc2)cs1	15.8 µM (active)	
CCn1c(SCC(=O)c2ccc3ccccc3c2)nnc1-c1cccs1	3.98 µM (active)	
CCn1cc(C(=O)N/N=C(/C)c2ccc(F)cc2)c(=O)c2cc(F)c(N3CCCC3)cc21		-9.03% (inactive)
O=C(Nc1ccc2oc(=O)c(C(=O)O)cc2c1)Oc1ccccc1		-5.24% [at 11.4 µM] (inactive)
Cc1cnc(CNc2ncncc2-c2ccoc2)cn1	2 µM (active)	

From PubChem BioAssay AID1851 (National Center for Advancing Translational Sciences (NCATS), 2009)
